In PubChem BioAssay one finds growth inhibition, inhibition and outcome data, which are given here for 20 molecules.

Unmarked numbers belong to inactive results. For some of these results: Potency and affinity values are given separately. The source made the active and inactive calls. Unless noted, how the calls were made is not given here.

As a reminder, the inhibition is the relative decrease from the control value, in per cent.

The nature of assay [1]: antimalarial activity against Dd2 strain (AID 2302;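 active means growth inhibition above 50% at the single 2 µM test dose, taken to imply half-maximal potency below 2 µM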;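 further: 0% = DMSO untreated growth and 100% = chloroquine plus artemisinin killed control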). The settings on record: P. falciparum Dd2 in RBCs, LDH growth readout, 72 h; at 2 µM; hits give high values.
The nature of assay [2]: human hepatoma cell viability loss – ATP luminescence, cytotoxicity control for P. falciparum antimalarial project, primary screen (AID 2303;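 active means inhibition above 50%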;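 further: 0% = DMSO wells and 100% = digitonin-killed cells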). Particulars: HepG2 viability, 24-48 h, at 10 µM, hits give high values.
Assay [3] addresses L-lactate dehydrogenase (Plasmodium falciparum (isolate CDC / Honduras)) (UniProt Q27743). Put plainly: PfLDH activity inhibition – cell lysate, 3D7 strain, counter-screen for P. falciparum growth inhibition project (AID 2304).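 Further: 0% = vehicle and 100% = reference inhibitor.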 The settings on record: P. falciparum 3D7 crude extract, LDH APAD/NBT absorbance; at 2 µM; hits give high values.
Assay [4] in a line: inhibition of 3D7 malaria parasite growth – strain 3D7 (AID 2306).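 Further: 0% = DMSO wells and 100% = chloroquine plus artemisinin control wells.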 Particulars: P. falciparum 3D7 erythrocytic growth, LDH absorbance, 72 h; at 2 µM; hits give high values.
In assay [5] the target is Calcium-dependent protein kinase 1 (Plasmodium falciparum (isolate 3D7)) (UniProt P62344). Description: PfCDPK1 kinase inhibitors, biochemical, TCAMS library (AID 1159585; cut-off not given, nearly all actives have IC50 up to about 0.98 µM;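 further: inhibitors leave more ATP so luminescence rises with inhibition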). The settings on record: recombinant PfCDPK1, Kinase-Glo ATP depletion luminescence. Background: Kinase-Glo measures the ATP left after a reaction by luminescence.
Calcium-dependent protein kinase 1 (Plasmodium falciparum (isolate 3D7)), sequence (P62344 whole entry, looked up): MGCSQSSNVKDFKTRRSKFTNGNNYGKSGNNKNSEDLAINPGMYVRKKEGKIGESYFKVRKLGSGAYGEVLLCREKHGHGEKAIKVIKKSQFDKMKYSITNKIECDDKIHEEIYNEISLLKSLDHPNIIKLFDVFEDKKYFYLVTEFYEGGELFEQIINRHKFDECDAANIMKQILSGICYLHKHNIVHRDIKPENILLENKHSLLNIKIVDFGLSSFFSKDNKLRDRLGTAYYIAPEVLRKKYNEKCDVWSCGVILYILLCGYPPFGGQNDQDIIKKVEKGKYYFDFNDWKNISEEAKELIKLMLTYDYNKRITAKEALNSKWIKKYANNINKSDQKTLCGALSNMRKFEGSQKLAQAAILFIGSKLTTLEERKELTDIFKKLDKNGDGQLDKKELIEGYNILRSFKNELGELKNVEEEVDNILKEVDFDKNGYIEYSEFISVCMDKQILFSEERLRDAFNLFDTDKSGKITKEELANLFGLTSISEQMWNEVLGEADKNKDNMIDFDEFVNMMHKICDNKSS
The target of assay [6] is Plasmodium falciparum protein kinase 6 (PK6, PF3D7_1337100) (UniProt Q8IDW1). Description: PfPK6 kinase inhibitors, biochemical, TCAMS library (AID 1159586). Particulars: recombinant PfPK6, Kinase-Glo ATP depletion luminescence.
Plasmodium falciparum protein kinase 6 (PK6, PF3D7_1337100), sequence (Q8IDW1 1-305): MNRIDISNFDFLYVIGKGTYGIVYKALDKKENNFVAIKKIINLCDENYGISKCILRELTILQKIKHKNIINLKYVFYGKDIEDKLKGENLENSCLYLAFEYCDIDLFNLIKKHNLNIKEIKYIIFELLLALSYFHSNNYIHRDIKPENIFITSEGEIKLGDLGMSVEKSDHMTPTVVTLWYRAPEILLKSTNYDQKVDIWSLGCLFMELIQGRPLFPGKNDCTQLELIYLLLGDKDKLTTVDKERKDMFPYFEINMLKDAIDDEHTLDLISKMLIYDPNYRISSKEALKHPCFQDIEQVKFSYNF
Assay [7] deals with Protein kinase 7 (PK7), Plasmodium falciparum 3D7 (PF3D7_0213400) (UniProt Q7YTF7). Description: inhibition of Plasmodium PK7 catalytic activity – biochemical, TCAMS antimalarial set, Kinase-Glo luminescence (AID 1159587). The settings on record: recombinant PfPK7, Kinase-Glo ATP depletion luminescence.
Protein kinase 7 (PK7), Plasmodium falciparum 3D7 (PF3D7_0213400), sequence (Q7YTF7 1-343): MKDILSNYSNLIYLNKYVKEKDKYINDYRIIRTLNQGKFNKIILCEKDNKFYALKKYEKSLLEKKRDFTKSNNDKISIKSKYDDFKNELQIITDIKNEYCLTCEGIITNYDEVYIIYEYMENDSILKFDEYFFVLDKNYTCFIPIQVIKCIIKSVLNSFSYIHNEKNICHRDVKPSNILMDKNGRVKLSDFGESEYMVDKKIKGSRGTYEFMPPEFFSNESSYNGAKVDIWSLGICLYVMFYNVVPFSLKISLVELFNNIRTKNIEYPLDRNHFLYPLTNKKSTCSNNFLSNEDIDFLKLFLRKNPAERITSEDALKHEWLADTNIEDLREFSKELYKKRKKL
For assay [8], the target named is Calcium-dependent protein kinase 4 (Plasmodium falciparum (isolate 3D7)) (UniProt Q8IBS5). Put plainly: PfCDPK4 kinase inhibitors, biochemical, TCAMS library (AID 1159588; cut-off not given, nearly all actives have IC50 up to about 0.91 µM). Particulars: recombinant PfCDPK4, Kinase-Glo ATP depletion luminescence.
Calcium-dependent protein kinase 4 (Plasmodium falciparum (isolate 3D7)), sequence (Q8IBS5 whole entry, looked up): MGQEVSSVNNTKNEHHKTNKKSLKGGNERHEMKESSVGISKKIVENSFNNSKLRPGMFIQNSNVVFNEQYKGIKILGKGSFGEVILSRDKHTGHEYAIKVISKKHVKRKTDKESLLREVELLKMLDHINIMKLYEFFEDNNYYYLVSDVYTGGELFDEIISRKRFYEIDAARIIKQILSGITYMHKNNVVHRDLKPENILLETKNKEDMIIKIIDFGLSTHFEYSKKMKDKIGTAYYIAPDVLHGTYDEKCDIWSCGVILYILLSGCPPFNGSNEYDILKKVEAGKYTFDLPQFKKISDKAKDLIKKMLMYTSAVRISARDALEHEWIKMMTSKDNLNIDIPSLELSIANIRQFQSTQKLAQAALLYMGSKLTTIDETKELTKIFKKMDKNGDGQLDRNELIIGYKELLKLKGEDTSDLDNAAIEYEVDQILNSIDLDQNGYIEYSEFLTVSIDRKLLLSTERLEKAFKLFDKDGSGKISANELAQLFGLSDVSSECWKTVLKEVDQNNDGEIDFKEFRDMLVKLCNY

L-lactate dehydrogenase (Plasmodium falciparum (isolate CDC / Honduras)), sequence (Q27743 whole entry, looked up): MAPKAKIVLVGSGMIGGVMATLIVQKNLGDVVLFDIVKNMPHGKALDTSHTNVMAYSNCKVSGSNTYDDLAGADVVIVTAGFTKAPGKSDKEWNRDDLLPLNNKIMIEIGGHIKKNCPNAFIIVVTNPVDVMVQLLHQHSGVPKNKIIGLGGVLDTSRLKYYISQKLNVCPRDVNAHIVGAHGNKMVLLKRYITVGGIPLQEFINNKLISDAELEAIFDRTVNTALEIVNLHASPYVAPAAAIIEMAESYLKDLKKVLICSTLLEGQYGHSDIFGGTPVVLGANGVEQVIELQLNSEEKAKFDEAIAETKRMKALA

Consider `CCn1c(Sc2ccc([N+](=O)[O-])c(C#N)c2)nnc1-c1cccc(Cl)c1`, for which the growth inhibition in assay [1] was 22%; in assay [4], 89% (active). Also, the results for the inhibition in assay [2] and in assay [3] were 8% and 2%, respectively. The result in assay [5], in assay [6], in assay [7] and in assay [8] was inactive.
Regarding `Cc1cccc(C(=O)Nc2ccnc(N3CCC(N(C)Cc4ccccc4)CC3)c2)c1`, the results for the growth inhibition in assay [1] and in assay [4] were 2% and 93% (active), respectively. The values for the inhibition in assay [2] and in assay [3] were 12% and -1%, respectively. The outcome in assay [5], in assay [6], in assay [7] and in assay [8] was inactive.
Regarding `O=S(=O)(c1cccc(F)c1)c1ccc(Nc2ncnc3cc(Br)sc23)cc1Cl`, the growth inhibition in assay [1] was 11%; in assay [4] it was 86% (active). Also, the inhibition in assay [2] is 20%; in assay [3], -2%. In addition, the result in assay [5], in assay [6], in assay [7] and in assay [8] was inactive.
In the case of `O=C(NCc1cccc(F)c1)Nc1cccc(-c2cccc(-c3nc4ccccc4[nH]3)c2)c1`, the results for the growth inhibition in assay [1] and in assay [4] were 27% and 96% (active), respectively. Besides, the inhibition in assay [2] was 28%; in assay [3], -1%. The result in assay [5], in assay [6], in assay [7] and in assay [8] was inactive.
Turning to `O=C(Nc1ccc(-c2cncc(NCCCN3CCCC3)c2)cc1)c1ccccc1`, the growth inhibition in assay [1] is 49%; in assay [4], 94% (active). Moreover, the figures for the inhibition in assay [2] and in assay [3] were -1% and -2%, respectively. Besides, the outcome in assay [5], in assay [6], in assay [7] and in assay [8] was inactive.
For the molecule `O=c1[nH]ccc2nc(N[C@@H]3CCNC3)nc(Nc3cccc(S(=O)(=O)N4CCOCC4)c3)c12`, the growth inhibition in assay [1] is 98% (active); in assay [4] it was 90% (active). Also, the inhibition in assay [2] is 0%; in assay [3] it was 4%. Further, the result in assay [5], in assay [6], in assay [7] and in assay [8] was inactive.
For the molecule `Cc1noc(C)c1-c1cccc(CNCc2ccc(-c3ccc(-c4nc5ccc(C(F)(F)F)cc5[nH]4)cc3)cc2)c1`, the growth inhibition in assay [1] was 97% (active); in assay [4], 102% (active). Also, the inhibition in assay [2] is 35%; in assay [3], 2%. For the same molecule, the result in assay [5], in assay [6], in assay [7] and in assay [8] was inactive.
In the case of `N[C@@H](CCNCc1ccc(-c2cccnc2)cc1)Cc1ccc(F)c(F)c1`, the growth inhibition was 57% (active) in assay [1] and 98% (active) in assay [4]. For the same molecule, the inhibition in assay [2] is 45%; in assay [3] it was 2%. The result in assay [5], in assay [6], in assay [7] and in assay [8] was inactive.
For the molecule `N#Cc1ccc2c(c1)CN(C1CCC(NC(=O)/C=C/c3cc(C(F)(F)F)cc(C(F)(F)F)c3)CC1)CCC2` (stereo not given), the growth inhibition in assay [1] was 4%; in assay [4], 95% (active). Besides, the inhibition is 34% in assay [2] and -4% in assay [3]. Besides, the result in assay [5], in assay [6], in assay [7] and in assay [8] was inactive.
Turning to `COc1ccc2nccc(CCN3C[C@H](CNCc4ccc5c(n4)NC(=O)CS5)[C@H](O)C3)c2n1`, the figures for the growth inhibition in assay [1] and in assay [4] were 26% and 86% (active), respectively. In addition, the values for the inhibition in assay [2] and in assay [3] were 4% and -2%, respectively. Also, the outcome in assay [5], in assay [6], in assay [7] and in assay [8] was inactive.
For `O=C(Nc1cccc(CN2CCCN(Cc3ccsc3)CC2)c1)c1cc2ccccc2s1`, the growth inhibition in assay [1] is 29%; in assay [4], 96% (active). The figures for the inhibition in assay [2] and in assay [3] were 25% and 5%, respectively. Besides, the result in assay [5], in assay [6], in assay [7] and in assay [8] was inactive.
Consider `CCOC(=O)c1cc(=O)c2ccc(OCC#N)cc2o1`, for which the growth inhibition in assay [1] was 86% (active); in assay [4], 88% (active). The inhibition in assay [2] was 2%; in assay [3], -6%. Also, the outcome in assay [5], in assay [6], in assay [7] and in assay [8] was inactive.
`CCCc1ccc(N2C(N)=NC(N)=NC2(C)C)cc1`: the values for the growth inhibition in assay [1] and in assay [4] were -2% and 94% (active), respectively. In addition, the inhibition in assay [2] is 59% (active); in assay [3], 6%. Also, the result in assay [5], in assay [6], in assay [7] and in assay [8] was inactive.
Consider `N#CN1CC[C@H](CS(=O)(=O)c2cccc(Br)c2)C1`, for which the growth inhibition is 74% (active) in assay [1] and 88% (active) in assay [4]. Moreover, the inhibition was 8% in assay [2] and -2% in assay [3]. Moreover, the result in assay [5], in assay [6], in assay [7] and in assay [8] was inactive.
Turning to `CN(CCc1ccccc1)c1ncc(-c2cccc(CNCCC3CCCN3C)c2)cn1` (stereo not given), the growth inhibition is 98% (active) in assay [1] and 92% (active) in assay [4]. Also, the inhibition in assay [2] is 99% (active); in assay [3], -1%. Besides, the result in assay [5], in assay [6], in assay [7] and in assay [8] was inactive.
Consider `CC(C)C[C@@H](/C=N/N1CC(=O)NC1=O)NC(=O)[C@H](CC(C)C)NC(=O)c1ccc(OCCN2CCOCC2)cc1`, for which the growth inhibition was 79% (active) in assay [1] and 94% (active) in assay [4]. Moreover, the inhibition in assay [2] was 11%; in assay [3], 1%. In addition, the result in assay [5], in assay [6], in assay [7] and in assay [8] was inactive.
For `CO/C(=C\C=C\c1cc2cc(Cl)c(Cl)cc2[nH]1)C(=O)NCCCN1CCN(c2cccc(Cl)c2)CC1`, the growth inhibition was 77% (active) in assay [1] and 100% (active) in assay [4]. Moreover, the results for the inhibition in assay [2] and in assay [3] were 58% (active) and 3%, respectively. In addition, the result in assay [5], in assay [6], in assay [7] and in assay [8] was inactive.
For `Cc1cc(-c2cnc(N)c(-c3ccc(N4CCN(C)CC4)cc3)c2)cc(C)c1O`, the results for the growth inhibition in assay [1] and in assay [4] were 99% (active) and 101% (active), respectively. Also, the inhibition in assay [2] is 3%; in assay [3], -5%. The result in assay [5], in assay [6], in assay [7] and in assay [8] was inactive.
For the molecule `CCC[C@@H]([C@@H](CC(C)C)C(=O)N[C@@H](CCCCNC(=O)c1cccc(OC)c1)C(=O)Nc1nccs1)N(O)C=O`, the growth inhibition in assay [1] was 99% (active); in assay [4] it was 100% (active). Also, the figures for the inhibition in assay [2] and in assay [3] were 5% and -4%, respectively. The outcome in assay [5], in assay [6], in assay [7] and in assay [8] was inactive.
For `CCc1cc(NCc2ccncc2)nc(Nc2ccc(F)cc2)n1`, the growth inhibition in assay [1] was 17%; in assay [4], 92% (active). For the same molecule, the inhibition in assay [2] is 8%; in assay [3], 0%. Besides, the result in assay [5], in assay [6], in assay [7] and in assay [8] was inactive.
